From PubChem BioAssay
Activity calls are given as the source filed them.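 Rule for the calls, unless noted: active = inhibition of the reporter signal at or above 50%; inactive = inhibition below 50%.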

How the values were obtained:
[1] = inhibitors of TNFa-induced NFkB p65 translocation, primary screen, imaging, HUVEC, MLSMR starter and 10KST1 sets (AID 438;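 active = inhibition above 20% together with a positive visual image hit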;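 note: compound added about 3h40 before a 20 min TNFalpha stimulation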;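 for inhibition: signal is the nuclear over cytoplasmic p65 intensity ratio per well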); conditions: HUVEC TNFa-induced p65 nuclear translocation; cell count: measured here: nuclei count (cytotoxicity indicator), at 2.08 µM; inhibition: at 2 µM, stronger effect = higher value, 0% TNFa-plus-vehicle, 100% no-TNFa wells
[2] = reduction of polyQ htt aggregates in cells – imaging, exon1htt(103Q)mCFP cells, high-content imaging, primary screen (AID 483;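 active = visual image review flags a hit and inhibition of aggregation exceeds 20%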;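 note: compound exposure lasted 3 days before fixation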;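 for nuclei count: percent of the per-plate median nuclei count of sample wells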); conditions: exon1htt(103Q)mCFP cell line, aggregate imaging, at 2 µM; inhibition of aggregation: stronger effect = higher value; nuclei count: measured here: cell count, toxicity
[3] = endothelial E-selectin expression blockers – imaging, HUVEC, immunofluorescence, MLSMR starter and 10KST1 sets, primary screen (AID 487;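 active = visually confirmed hit in the image check and inhibition above 20%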;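 for inhibition: signal is fraction of cell area covered by stained E-selectin grains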;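 for nuclei count: 100% = median nuclei count of all wells on the same plate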); conditions: HUVEC TNFalpha-induced E-selectin immunofluorescence imaging, at 2 µM; inhibition: stronger effect = higher value; nuclei count: measured here: cell number, toxicity
[4] = biological target: Voltage-gated potassium channel subunit beta-2 (Rattus norvegicus) (UniProt P62483); assay: inhibitors of rat Kvbeta2 reductase activity – biochemical, NADPH fluorescence, primary screen (AID 622;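 active = fluorescence slope higher than the sample average by over 3 SD, cut at about -0.22 in these data, passing the limit was not always enough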;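 note: slope of raw intensity against log time taken from 70 to 1610 s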); conditions: recombinant KvBeta, 4-cyanobenzaldehyde reduction, at 10 µM, stronger effect = higher value
Voltage-gated potassium channel subunit beta-2 (Rattus norvegicus), sequence (P62483 whole entry, looked up): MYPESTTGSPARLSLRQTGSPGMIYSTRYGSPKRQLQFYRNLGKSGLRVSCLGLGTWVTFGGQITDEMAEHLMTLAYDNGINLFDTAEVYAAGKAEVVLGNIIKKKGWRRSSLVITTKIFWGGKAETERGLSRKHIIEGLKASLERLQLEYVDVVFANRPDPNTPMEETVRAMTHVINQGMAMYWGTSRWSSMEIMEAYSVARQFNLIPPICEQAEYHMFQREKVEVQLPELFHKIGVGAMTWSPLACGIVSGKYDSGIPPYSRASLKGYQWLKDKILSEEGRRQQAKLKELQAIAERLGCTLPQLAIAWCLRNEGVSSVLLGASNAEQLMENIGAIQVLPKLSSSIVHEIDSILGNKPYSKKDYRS

[5] = biological target: Voltage-gated potassium channel subunit beta-2 (Rattus norvegicus) (UniProt P62483); assay: enhancers of rat Kvbeta2 NADPH turnover – biochemical, NADPH fluorescence, primary screen (AID 623;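 active = NADPH fluorescence slope more negative than the mean of all samples by about 3 SD, 99.7% confidence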;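 note: fluorescence intensity change per second fitted from 20 to 320 s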); conditions: Recombinant KvBeta, NADPH fluorescence decrease slope, 10 min; at 10 µM; stronger effect = lower value
[6] = biological target: Alpha-2C adrenergic receptor (Homo sapiens) (UniProt P18825); assay: compounds altering alpha2C-coupled GIRK flux – cell-based, HEK293 alpha2C/GIRK1/2, thallium flux, primary screen (AID 624;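 active = fluorescence slope after compound addition differing from the mean of all screened samples at 99.7% confidence, in either direction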;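 note: slope of fluorescence ratio to pre-addition baseline per second over 15 to 24 s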); conditions: thallium flux BTC fluorescence, at 10 µM, actives lie on both sides
Alpha-2C adrenergic receptor (Homo sapiens), sequence (P18825 whole entry, looked up): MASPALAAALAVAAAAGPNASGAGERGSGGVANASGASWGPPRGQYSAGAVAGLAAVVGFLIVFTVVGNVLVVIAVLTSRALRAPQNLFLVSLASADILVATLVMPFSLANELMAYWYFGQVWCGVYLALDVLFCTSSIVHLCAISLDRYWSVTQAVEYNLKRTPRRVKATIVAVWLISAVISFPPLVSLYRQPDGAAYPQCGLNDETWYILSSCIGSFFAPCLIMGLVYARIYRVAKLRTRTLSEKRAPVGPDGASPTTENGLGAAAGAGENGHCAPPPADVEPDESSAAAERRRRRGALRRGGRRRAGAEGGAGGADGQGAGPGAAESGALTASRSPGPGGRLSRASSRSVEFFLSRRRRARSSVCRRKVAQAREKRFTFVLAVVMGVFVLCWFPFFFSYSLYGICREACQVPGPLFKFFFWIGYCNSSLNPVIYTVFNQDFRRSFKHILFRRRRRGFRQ

[7] = blockers of RIG-like receptor reporter activation – cell-based, Sendai virus stimulus, luciferase, 10K MLSCN set, TLR/RLR signaling modifier project, primary screen (AID 602276;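 active = inhibition at or above 50% at 10 µM; inactive = inhibition below 50%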;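 note: firefly luciferase from ISG56 promoter only with Renilla not read in this screen; 0% = Sendai virus plus DMSO and 100% = medium plus DMSO without virus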); conditions: HEK293 RL24 IRF3 luciferase reporter, at 10 µM, stronger effect = higher value
[8] = TLR3 IRF3 reporter activation blockers – cell-based, poly I:C stimulus, luciferase, 10K MLSCN set, primary screen (AID 602277); conditions: HEK293-TLR3 RL24 IRF3 luciferase reporter, at 10 µM, stronger effect = higher value

Structure (SMILES) | cell count [1] | inhibition [1] | inhibition of aggregation [2] | nuclei count [2] [%] | inhibition [3] | nuclei count [3] [%] | fluorescence slope [4] | NADPH fluorescence slope [5] | slope [6] | inhibition [7] | inhibition [8]
Cn1c(=O)c2c(nc(SCC(=O)N3CCCc4ccccc43)n2C)n(C)c1=O | 354 | -5.7% (inactive) | -9.7% (inactive) | 45.1 | -139% (inactive) | 115 | -0.361 (inactive) | -7.1e-05 (inactive) | 0.00482 (inactive) | -0.111% (inactive) | -6.19% (inactive)
O=C(CN(Cc1ccco1)C(=O)c1cc(=O)[nH]c2ccccc12)Nc1ccccc1Br | 498 | -22.4% (inactive) | 11.6% (inactive) | 103 | 10.6% (inactive) | 105 | -0.58 (inactive) | -4.1e-05 (inactive) | 0.00457 (inactive) | 16% (inactive) | 16.8% (inactive)
O=C(CCC(=O)N(c1cccc(F)c1)C(C(=O)NC1CCCC1)c1ccncc1)Nc1cccnc1 (stereo not drawn) | 465 | 0.6% (inactive) | -8.2% (inactive) | 70.3 | -32.3% (inactive) | 108 | -0.5 (inactive) | -3.7e-05 (inactive) | 0.00449 (inactive) | 18.8% (inactive) | 20.4% (inactive)
COCCOC(=O)C1=C(N)OC2=C(C(=O)CC(C)(C)C2)C1c1cccnc1 (stereo not drawn) | 662 | 4.8% (inactive) | 9.7% (inactive) | 139 | 22.6% (inactive) | 112 | -0.452 (inactive) | -4.3e-05 (inactive) | 0.00687 (inactive) | -8.98% (inactive) | 19% (inactive)
CCOC(=O)C(C)C1(O)c2ccccc2-c2ncccc21 (stereo not drawn) | 316 | 4.9% (inactive) | -6.7% (inactive) | 117 | 6.6% (inactive) | 97.7 | -0.296 (inactive) | -6.5e-05 (inactive) | 0.00533 (inactive) | 4.67% (inactive) | 8.95% (inactive)
O=C(CN1C(=O)COCC1=O)N1CCOCC1 | 377 | -7% (inactive) | 11.7% (inactive) | 108 | -35.1% (inactive) | 112 | -0.422 (inactive) | -0.00011 (inactive) | 0.00596 (inactive) | 9.66% (inactive) | 23.7% (inactive)
O=C(NC1CCCCC1)C(c1ccc(Cl)cc1)N(C(=O)c1cnccn1)c1ccc2c(c1)OCO2 (stereo not drawn) | 694 | 3.4% (inactive) | 21.6% (inactive) | 93.8 | -87% (inactive) | 110 | -0.392 (inactive) | -3.7e-05 (inactive) | 0.00597 (inactive) | 11.2% (inactive) | 7.2% (inactive)
Cc1cc(C)c2nc(C(F)(F)F)nc(NCCCN3CCCC3=O)c2c1 | 277 | 5% (inactive) | 21.4% (inactive) | 80.7 | -230% (inactive) | 97.5 | -0.484 (inactive) | -2.3e-05 (inactive) | 0.00428 (inactive) | 16.5% (inactive) | 18.3% (inactive)
COc1ccc(S(=O)(=O)NCc2ccc(C(=O)O)cc2)cc1 | 375 | 2.2% (inactive) | -11.9% (inactive) | 55.2 | -91.6% (inactive) | 93.9 | -0.624 (inactive) | -2.6e-05 (inactive) | 0.0062 (inactive) | 9.81% (inactive) | 17.1% (inactive)
CCn1c(SCC(=O)Nc2nc(C)cs2)nnc1-c1ccco1 | 339 | 0.4% (inactive) | -8.5% (inactive) | 114 | -93.6% (inactive) | 114 | -0.316 (inactive) | -2.7e-05 (inactive) | 0.00755 (inactive) | 8.27% (inactive) | 23.4% (inactive)
Cc1cc(C)n(-c2ccc(N3CCOCC3)nn2)n1 | 610 | -5.2% (inactive) | -8.5% (inactive) | 100 | -27.5% (inactive) | 120 | -0.4 (inactive) | -7.8e-06 (inactive) | 0.0039 (inactive) | -5.9% (inactive) | -11.9% (inactive)
O=C(NCc1ccc2c(c1)OCO2)c1ccc(NS(=O)(=O)c2ccc3c(c2)OCCO3)cc1 | 499 | -22.3% (inactive) | 20.4% (inactive) | 104 | -0.9% (inactive) | 128 | -0.615 (inactive) | -2.7e-05 (inactive) | 0.00624 (inactive) | 10.8% (inactive) | 17.5% (inactive)
Cc1nccn1CCCN1C(=O)OC2(CCCCC2)C1(C)O (stereo not drawn) | 350 | -3% (inactive) | 2.3% (inactive) | 113 | -4.4% (inactive) | 105 | -0.522 (inactive) | -3.8e-05 (inactive) | 0.00543 (inactive) | 4.87% (inactive) | 17.2% (inactive)
C/C(=C\C(=O)c1ccc(F)cc1)Nc1ccc(N2CCOCC2)cc1 | 412 | -7.9% (inactive) | 20.9% (inactive) | 86.5 | -1.4% (inactive) | 99.6 | -0.532 (inactive) | 3.5e-06 (inactive) | 0.00495 (inactive) | -13.9% (inactive) | -43.6% (inactive)
CCOc1ccc(N(C(C)C(=O)NC2CCCCCC2)S(C)(=O)=O)cc1 (stereo not drawn) | 355 | 2.7% (inactive) | -10.8% (inactive) | 109 | -40.2% (inactive) | 107 | -0.342 (inactive) | -4e-05 (inactive) | 0.00764 (inactive) | 3.76% (inactive) | 19.7% (inactive)
O=C(NCCSCc1ccco1)Nc1cccc(Cl)c1 | 502 | 3.6% (inactive) | -7.7% (inactive) | 99.9 | -67.4% (inactive) | 115 | -0.673 (inactive) | 1.6e-05 (inactive) | 0.0115 (inactive) | 2.33% (inactive) | -54.8% (inactive)
CCCCc1nc2ccccc2n2cc3c(=O)n(C)c(=O)n(C)c3c12 | 877 | 5.2% (inactive) | -29.8% (inactive) | 81.2 | -48.7% (inactive) | 104 | -0.524 (inactive) | -1.7e-05 (inactive) | 0.00741 (inactive) | 14.3% (inactive) | 28.9% (inactive)
Cc1ccc(S(=O)(=O)NCCNC(=O)C2CCCNC2=O)cc1 (stereo not drawn) | 440 | -0.4% (inactive) | -9.8% (inactive) | 97.5 | -14.7% (inactive) | 121 | -0.584 (inactive) | -7e-05 (inactive) | 0.00341 (inactive) | 16.4% (inactive) | 12.2% (inactive)
O=C1c2ccccc2-c2ccc(C(=O)N3CCOCC3)cc21 | 623 | -4.1% (inactive) | -6.2% (inactive) | 81.1 | -103% (inactive) | 101 | -0.235 (inactive) | -1.8e-05 (inactive) | 0.00393 (inactive) | 5.8% (inactive) | -1.97% (inactive)
CC(C)COC(=O)C1[C@H]2C(=O)N(Cc3cccs3)C[C@]23C=C[C@H]1O3 (stereo partly drawn) | 483 | 3.3% (inactive) | -2.4% (inactive) | 97.4 | -44.8% (inactive) | 127 | -0.393 (inactive) | -1.4e-05 (inactive) | 0.00385 (inactive) | 9.95% (inactive) | 32.4% (inactive)
CCCOC(=O)/C(C(N)=NCc1ccccc1)=C(\O)OCCC | 488 | 4.4% (inactive) | -27.7% (inactive) | 110 | -8.5% (inactive) | 127 | -0.406 (inactive) | 0.00015 (inactive) | 0.00562 (inactive) | -11.7% (inactive) | -11.9% (inactive)
Cc1cc(NC(=O)CSc2nccn2-c2ccc(Cl)cc2)no1 | 505 | 4.2% (inactive) | -6.1% (inactive) | 106 | -65.5% (inactive) | 120 | -0.554 (inactive) | -8.5e-06 (inactive) | 0.00588 (inactive) | -5.68% (inactive) | -15.6% (inactive)
CCOC(=O)N1CCC(n2c(SCC(=O)NCc3ccco3)nc3ccsc3c2=O)CC1 | 729 | 3.4% (inactive) | 2.8% (inactive) | 97.8 | -97.7% (inactive) | 118 | -0.386 (inactive) | -2.9e-05 (inactive) | 0.00588 (inactive) | 4.14% (inactive) | 23.6% (inactive)
COC(=O)c1ccc(Oc2nc(NC(C)C)nc(N(C)C)n2)cc1 | 632 | 28.3% (inactive) | -21.7% (inactive) | 94.4 | -112% (inactive) | 106 | -0.468 (inactive) | 2.5e-05 (inactive) | 0.00595 (inactive) | -2.9% (inactive) | 15.7% (inactive)
O=C(CN1CCN(C2CCCCC2)CC1)Nc1ccccc1-c1ccccc1 | 273 | 18.4% (inactive) | 16.3% (inactive) | 110 | -7.3% (inactive) | 105 | -0.609 (inactive) | -3.4e-05 (inactive) | 0.00596 (inactive) | 2.95% (inactive) | 24.7% (inactive)
COc1ccc(-c2c(=O)n(OCc3ccccn3)c3ccccc3[n+]2[O-])cc1OC | 398 | 3.3% (inactive) | -10.4% (inactive) | 104 | -22.9% (inactive) | 110 | -0.385 (inactive) | -3.7e-09 (inactive) | 0.00593 (inactive) | -2.61% (inactive) | -16.8% (inactive)
Cc1sc2nc(SCc3nc4ccccc4[nH]3)n(Cc3ccco3)c(=O)c2c1C | 585 | -2.2% (inactive) | 17.5% (inactive) | 91.4 | 8.2% (inactive) | 97.3 | -0.59 (inactive) | -2e-05 (inactive) | 0.00556 (inactive) | 0.73% (inactive) | -54.9% (inactive)
CCOC(=O)C1CCN(C(=O)CN(c2ccc(Cl)c(C(F)(F)F)c2)S(C)(=O)=O)CC1 | 648 | -23.5% (inactive) | -18.2% (inactive) | 107 | 8.7% (inactive) | 52.3 | -0.453 (inactive) | -1.4e-05 (inactive) | 0.0048 (inactive) | 11.7% (inactive) | 16.6% (inactive)
